From PubChem
The entries come from a sample that favours hits as a whole.
KAT2A inh: qHTS Assay for Inhibitors of GCN5L2; Histone acetyltransferase KAT2A (Homo sapiens), Q92830; GCN5L2 HAT assay, ThioGlo1 CoA-SH fluorescence; Potency, µM (doses to about 58.9 µM), inactives show top-dose activity change, negative = inhibition, actives largely listed as inhibitors; 0.21% of 390,000 active; AID 504327, 2011
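GCN5L2 (20 nM) in 50mM HEPES pH 7.5, 0.1mM EDTA, 0.01% Tween-20 preincubated 15 min with compounds at room temperature. Reaction started with H3(1-25) 75uM, acetyl-CoA 70uM, ThioGlo1 50uM; CoA-thiol fluorescence (Ex340/Em540) read at 0 and 20 min.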
RECQ1 inh: qHTS Assay for Inhibitors of RecQ-Like Dna Helicase 1 (RECQ1). RECQ1 DNA unwinding, red fluorescence kinetic read. Potency, µM (highest dose often 57.3 µM), for inactives: top-dose activity, negative = inhibition, actives largely listed as inhibitors. 0.54% of 240,000 active;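 further: plate controls were vehicle for no effect and no enzyme for full effect; nearly all actives have a fitted effect of over 30% in size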
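50 nM RECQ1T1 preincubated 15 min with compound in Tris pH 8.0 buffer with MgCl2, DTT, Tween-20 and 2.5 ug/ml poly(dI-dC); started with 200 nM TAMRA/BHQ-2 forked duplex and 2 mM ATP. Unwinding read as fluorescence (525/598 nm), two reads 2 h apart.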
JMJD2E inh: qHTS Assay for Inhibitors of Human Jumonji Domain Containing 2E (JMJD2E). 1.6% of 230,000 active. Potency, µM (top dose mostly 57.1 µM), without a hit: at the highest dose activity change, negative = inhibition, usual class: inhibitors. JMJD2E catalytic domain, FDH-coupled NADH fluorescence (FDH is formaldehyde dehydrogenase). Lysine-specific demethylase 4E (Homo sapiens), B2RXH2. AID 2147, 2009; active means well fitted inhibition curve with a large enough effect, not every such curve was filed as active; inconclusive means small, poorly fitted or top-dose-only effect, or another doubt; inactive means no such curve, though single readings can be large or run the other way;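 further: 0% = wells with enzyme and -100% = buffer wells without enzyme; nearly all actives have a fitted effect of over 50% in size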
BLM helicase inh: qHTS Assay for Inhibitors of Bloom's syndrome helicase (BLM); 0.2% of 350,000 active; Potency, µM (titrated, usually from 56.1 µM), for the others: top-dose activity change, negative = inhibition, hits mostly inhibitors; recombinant BLM DNA unwinding, fluorescence dequenching; RecQ-like DNA helicase BLM (Homo sapiens), P54132;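 further: plate controls were vehicle for no effect and no enzyme for full effect; nearly all actives have a fitted effect of over 35% in size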
L3MBTL1 block: qHTS Assay for the Inhibitors of L3MBTL1; AlphaScreen L3MBTL1–H3K9me1 peptide binding; 0.66% of 230,000 active; Potency, µM (series often up to 57.1 µM), without a hit: top-dose activity, negative = inhibition, usual class: inhibitors; Lethal(3)malignant brain tumor-like protein 1 (Homo sapiens), Q9Y468; further: nearly all actives have a fitted effect of over 60% in size
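Read-out is AlphaScreen signal from streptavidin donor and nickel chelate acceptor beads (10 ug/mL final each) bridging L3MBTL1 (50 nM) and biotinylated K9-monomethylated H3(1-15) peptide (75 nM), after 30 min compound exposure at room temperature.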
APEX1 inh: qHTS Assay for Inhibitors of the Human Apurinic/apyrimidinic Endonuclease 1 (APE1) | AID 2517, 2012 | Potency, µM (titrated, usually from 65.8 µM), inactives show at the top dose activity change, negative = inhibition, most hits filed as inhibitors | 0.35% of 350,000 active | recombinant APE1, TAMRA/BHQ-2 abasic DNA cleavage fluorescence;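 further: plate controls were vehicle for no effect and reference inhibitor for full effect; nearly all actives have a fitted effect of over 55% in size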
Target sequence (P27695 whole entry, looked up): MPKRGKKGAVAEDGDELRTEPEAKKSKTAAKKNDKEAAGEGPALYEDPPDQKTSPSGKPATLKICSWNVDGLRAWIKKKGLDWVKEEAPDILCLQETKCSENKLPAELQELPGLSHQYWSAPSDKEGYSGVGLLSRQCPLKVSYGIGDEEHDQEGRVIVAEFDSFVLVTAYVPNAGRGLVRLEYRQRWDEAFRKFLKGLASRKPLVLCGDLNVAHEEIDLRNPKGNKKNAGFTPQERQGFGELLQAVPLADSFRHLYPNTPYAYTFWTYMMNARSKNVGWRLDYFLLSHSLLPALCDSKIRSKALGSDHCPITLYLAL
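Measures dequenching upon AP-site incision of a 5'-TAMRA/3'-BHQ-2 THF-containing duplex, 50 nM; human APE1 0.75 nM after 15 min room-temperature exposure to compound; kinetic three-point read at one-minute spacing.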
Active calls of the source: *; i = inactive; ? = inconclusive; nt = not tested or not shown; ! = a repeat was not active; [ ] = dose if it differs, or a comment. Unless noted, the call rests on the fitted dose curve; in most records, active means well fitted curve in the direction sought with a large enough effect; inconclusive means small, poorly fitted or top-dose-only effect, or another doubt; inactive means no such curve, though single readings can be large; an effect the other way counts as inactive or inconclusive. Unless noted, on the % scale 0 is the no-effect control and ±100 the full control effect; potency means the concentration at half of the fitted maximal effect.

SMILES	KAT2A inh	RECQ1 inh	JMJD2E inh	BLM helicase inh	L3MBTL1 block	APEX1 inh
CCC(=O)Nc1ccc(NC(=S)NC(=O)/C=C/c2ccco2)cc1	-16.1%	nt	nt	-8.6%	7.2%[2.29 µM]	-36.7%
Cc1ccc(Nc2nc(N)nc(CN3CCCCCC3)n2)cc1	-10.3%	3.7%	-23.2%	2.3%	?	2.9%
COc1cccc(/C=N/NC(=O)CNC(=O)C2COc3ccccc3O2)c1O (centres undefined)	-6.0%	-10.3%	17.8µM*	-0.4%	6.2%	4.5%
Cc1cccc(C)c1NC(=O)CN1C(=O)S/C(=C\c2cccn2-c2cccc(C(=O)O)c2)C1=O	-11.8%	-5.6%	-10.2%	-18.9%	-8.7%	-10.7%
CN1CCN(CCC(=O)N/N=C/c2cc([N+](=O)[O-])ccc2O)CC1	-3.3%	i	0.891µM*	-5.4%	-29.8%	9.4%
CCCCCCCCCCCCCCCC(=O)O	-29.7%	nt	nt	-11.8%	nt	nt
Cc1ccc(CNc2ncc(N3CCCCC3)cn2)cc1	nt	nt	nt	nt	nt	13.0%
CC1CCc2c(sc(NC(=O)/C=C/c3cccs3)c2C(=O)O)C1 (centres undefined)	-19.5%	nt	nt	-6.0%	nt	11.9µM*
Oc1ccc(/C=N/NC(=S)Nc2cccnc2)c(O)c1	-2.6%	-5.4%	28.2µM*	2.4%	8.91µM*	-2.2%
O=C(/C=C/c1ccccc1)NC(=S)NNC(=O)c1cnccn1	-10.2%	-1.8%	8.91µM*	-6.9%	nt	-1.9%
Clc1ccc(-c2cnnc(-c3ccccn3)n2)cc1	-3.6%	nt	nt	nt	3.16µM*	7.2%
Cc1ccc(C(=O)c2nccn2C)cc1C	-2.8%	nt	nt	-2.3%	nt	-2.9%
COC(=O)CCC(=O)OC1(C)C(=O)C=C2C=C(C3CC3)N(Cc3ccccc3)C=C2C1=O (centres undefined)	-14.8%	?	14.1µM*!	-2.6%[12.4 µM]	nt	-2.4%[12.4 µM]
O=C(N/N=C/c1ccc(-n2ccnc2)cc1)c1cccs1	-1.5%	nt	nt	4.4%	nt	38.5%
CC(=O)N1c2ccc(S(=O)(=O)N3CCCC3C(=O)NCc3ccccc3Cl)cc2CC1C (centres undefined)	-3.0%	nt	nt	0.3%	10.0%	2.3%
O=S(=O)(NCc1cccs1)c1cccc2cccnc12	3.98µM*	-0.8%	5.4%	-1.3%	0.8%	-2.2%
O=C(/C=C/c1ccc(O)c(O)c1)NC(=O)c1ccccc1O	-0.5%	-13.1%	14.1µM*	-3.9%	nt	?
Cc1cc(C)c2cccc(N)c2n1	1.8%	11.2%	?	-13.0%	-4.9%	15.1%
COc1ccc(/C=N/NC(=O)CSc2nnc(C)n2-c2ccccc2)c(OC)c1OC	-7.0%	-4.6%	3.9%	-0.2%	-0.4%	1.8%
CN1C(=O)c2cccc(N(C)C)c2C1=O	-4.9%	i	5.0%	1.0%	15.5%	24.1%
C/C(=N\Nc1ccc(Cl)c(C(=O)O)c1)c1ccc(N2CCOCC2)cc1	-16.2%	nt	nt	-0.1%	nt	3.1%
CCO/C=C1\SC(=S)N(c2ccc(Cl)cc2)C1=O	1.6%	?	1.2%	-5.9%	-18.9%	?
COc1ccc(N2CCN(C(=O)COC(=O)CNC(=O)c3ccc(C)cc3)CC2)cc1	3.6%	nt	nt	nt	-3.3%	6.3%
O=C(C[n+]1ccccc1)c1ccc(NC(=O)c2ccccc2)cc1	6.0%	i	-18.8%	-4.1%	2.6%	0.6%
CC(C)NC(=O)CC(=O)N/N=C/c1cccs1	-1.8%	-7.2%	?	17.8µM*	0.6%	4.7%
Cc1c(CCC(=O)O)c(=O)oc2cc(O)ccc12	28.2µM*	-5.3%	?	0.1%	13.1%	-2.8%
Cc1ccc(S(=O)(=O)C2CS(=O)(=O)CC2O)cc1 (centres undefined)	-7.4%	-5.8%	-1.3%	-2.2%	nt	2.3%
